Measurements taken from paper PMC4336329 (PLoS ONE, 2015).
Screen size: about 310,000 compounds; about 14,000 (4.5%) showed an effect of 50% or more. The effect is printed as a negative number. Shown is part of a subset that was picked to be rich in strong results.

Target: human ether-à-go-go-related gene (hERG) potassium channel (human, UniProt Q12809)
Test: primary screen, population patch clamp on CHO cells stably expressing hERG; higher = less effect of the substance
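Note: peak tail current of the secondary pulse compared with the same well before compound.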

Chain of human ether-à-go-go-related gene (hERG) potassium channel (Q12809 whole entry, looked up): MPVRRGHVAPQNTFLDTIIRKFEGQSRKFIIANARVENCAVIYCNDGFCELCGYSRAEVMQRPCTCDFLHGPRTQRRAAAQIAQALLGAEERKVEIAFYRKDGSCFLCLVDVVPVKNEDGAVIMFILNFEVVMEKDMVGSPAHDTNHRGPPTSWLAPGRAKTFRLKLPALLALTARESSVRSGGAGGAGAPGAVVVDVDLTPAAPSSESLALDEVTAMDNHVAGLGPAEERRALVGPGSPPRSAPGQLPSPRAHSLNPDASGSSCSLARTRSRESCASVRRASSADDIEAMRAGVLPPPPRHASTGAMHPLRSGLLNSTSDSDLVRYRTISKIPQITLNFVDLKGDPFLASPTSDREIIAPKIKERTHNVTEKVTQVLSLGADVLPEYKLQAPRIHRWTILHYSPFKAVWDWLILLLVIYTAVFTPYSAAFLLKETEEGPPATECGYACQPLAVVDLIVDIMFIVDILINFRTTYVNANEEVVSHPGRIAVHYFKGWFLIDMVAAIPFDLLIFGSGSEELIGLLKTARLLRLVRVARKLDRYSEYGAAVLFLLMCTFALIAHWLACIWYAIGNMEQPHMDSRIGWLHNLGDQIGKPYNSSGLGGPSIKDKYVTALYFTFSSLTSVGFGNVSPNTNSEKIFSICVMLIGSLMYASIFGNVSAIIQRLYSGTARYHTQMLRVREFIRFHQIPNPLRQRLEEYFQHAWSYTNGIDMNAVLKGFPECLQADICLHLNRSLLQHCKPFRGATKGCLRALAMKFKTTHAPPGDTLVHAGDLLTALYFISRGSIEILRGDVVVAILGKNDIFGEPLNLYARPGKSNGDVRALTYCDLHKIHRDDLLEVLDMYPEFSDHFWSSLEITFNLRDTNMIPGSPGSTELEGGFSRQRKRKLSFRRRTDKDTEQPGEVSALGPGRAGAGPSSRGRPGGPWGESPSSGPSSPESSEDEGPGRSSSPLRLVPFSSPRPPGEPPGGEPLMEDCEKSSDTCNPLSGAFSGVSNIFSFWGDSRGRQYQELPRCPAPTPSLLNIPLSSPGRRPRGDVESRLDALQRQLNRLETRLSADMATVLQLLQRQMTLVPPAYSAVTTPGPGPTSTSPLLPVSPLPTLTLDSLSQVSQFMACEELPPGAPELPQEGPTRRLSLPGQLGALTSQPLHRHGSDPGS

Compound	hERG current change (%, negative = inhibition) at 10uM [%]
O=C(C1CCCN(c2nnc(-n3cccc3)s2)C1)N1CCN(c2ccccc2)CC1 (centres unmarked)	-47
CCCCc1cc(=O)oc2cc(OCC(=O)NCCN3CCOCC3)c(Cl)cc12	1.96
CCCc1[nH]n(-c2nc3ccccc3s2)c(=O)c1C=NCCCN(CC)CC	-75.9
Cc1cccc(NC(=O)c2oc3c(c2C)C(=O)CC(C)(C)C3)n1	-14.9
Cl.Fc1ccc(C(c2nnnn2C2CCCC2)N2CCN(Cc3ccncc3)CC2)cc1 (centres unmarked)	-24.8
CC(=O)c1ccccc1NS(=O)(=O)c1ccc2c(c1)CC(=O)N2	2.66
CNC(=O)CSc1nnc(-c2cccnc2)n1-c1ccc(C)cc1	13.6
CC(C)(C)C(=O)NC(Nc1cccc2cccnc12)C(Cl)(Cl)Cl (centres unmarked)	-1.6
O=C(c1cnn2c(C(F)(F)F)cc(-c3ccc(F)cc3)nc12)N1CCc2ccccc2C1	-3.83
CCOC(=O)C1CCCN(C(=O)c2sc3nc(-c4ccccc4)cn3c2C)C1 (centres unmarked)	-59.8
COc1ccc(C(=S)N2CCOCC2)cc1OC(=O)c1cc(OC)c(OC)c(OC)c1	16.2
Cc1ccc(C)c(NC(=O)c2nnn(Cc3ccccc3)c2N)c1	-6.11
Cc1ccc(C(=O)NCc2ccccc2F)cc1S(=O)(=O)N1CCCC1	4.12
Cc1ccc(-n2nc3c(=O)n(C(C)C(=O)NCc4ccco4)nc(C)c3c2C)cc1 (centres unmarked)	-41.3
Cc1cc(NCc2ccccc2)nc2ccccc12	-50.9
COc1ccccc1C(=O)Nc1ccccc1C(=O)NC1CCCCC1	-1.19
COc1ccc(N2CCN(C(=O)CCc3nnc4ccc(N5CCCC5)nn34)CC2)cc1	-7.68
COc1ccc(OCC(=O)O/N=C(\N)c2ccc(OC)c(OC)c2)cc1	7.84
Cc1cccc(OCCCCn2c(CO)nc3ccccc32)c1	-5.5
COc1ccc(/C=N/OCC(=O)NC(c2ccccc2)c2ccccc2)c(OC)c1	-35.1
O=C(NCCn1cc(SCc2ccc(F)cc2)c2ccccc21)c1c(F)cccc1F	9.31
O=C(Cc1cn2ccsc2n1)Nc1cccc2cnccc12	9.76
Cc1ccc(S(=O)(=O)N(Cc2ccc(F)cc2)Cc2ccco2)cc1	2.28

Compound	hERG current change (%, negative = inhibition) at 10uM [%]
Cc1ccnc(Nc2nc3ccccc3s2)n1	-4.71
Cc1cc(C)cc(NC(=O)CN2CCCN(S(=O)(=O)c3ccc(Br)s3)CC2)c1	-6.01
Cc1nc2ccc(S(=O)(=O)NCC(=O)N3CCc4ccccc4C3)cc2s1	0.862
NC(=O)c1ccc(NC(=O)c2cc(S(=O)(=O)N3CCCCC3)ccc2N2CCOCC2)cc1	-13.9
COc1cccc(C2c3[nH]c4ccccc4c3CCN2Cc2cccn2-c2ncccn2)c1 (centres unmarked)	-76.1
COc1ccccc1NC(=O)NNC(=O)C(C)Oc1ccc2ccccc2c1 (centres unmarked)	9.36
Cc1cc(Nc2ccc3c(c2)OCCO3)c2ccccc2n1.Cl	-56.1
CCC(C)NC(=O)C1CCN(S(=O)(=O)c2cc([N+](=O)[O-])ccc2Cl)CC1 (centres unmarked)	-0.184
Cc1ccccc1-n1nnc2c(=O)oc3ccccc3c21	8.96
CCn1c(CNC(=O)c2cccs2)nnc1SCC(=O)Nc1ccc(Cl)cc1	-57.5
CN1CCc2nc3ccc(Cl)cc3c(-c3ccccc3Cl)c2C1.Cl	-65.7
O=C(CCN1CCCCC1)N/N=C/c1ccc(Br)cc1	-77.8
CCOC(=O)N1CCN(S(=O)(=O)c2ccc(C)cc2)C1c1ccc(OC)cc1 (centres unmarked)	-11.9
C/C(CCc1oc2ccc(Cl)cc2c1-c1ccc(C)o1)=N\O	22.9
Cc1cc(C(=O)C(C)OC(=O)C2=NNC(=O)CC2)c(C)n1-c1ccc(OC(F)F)cc1 (centres unmarked)	-73.3
OC1=C(O)c2nc3ccccc3nc21	-1.17
Cc1ccc(S(=O)(=O)NC(CC(=O)NCc2ccco2)c2ccco2)cc1 (centres unmarked)	-0.749
COc1ccc(C(=O)NCc2nnc(SCC(=O)Nc3nnc(C)s3)o2)cc1	14.5
CC1=NN(C(=O)c2ccc(Cn3cc(Br)c([N+](=O)[O-])n3)o2)C(O)(C(F)(F)F)C1 (centres unmarked)	-16.6
CC(Oc1ccc(Cl)cc1)C(=O)N(C)CC(=O)Nc1ccc(N2CCOCC2)cc1 (centres unmarked)	5.8
OC1CCN(C(c2ccc3ncccc3c2)c2nnnn2C2CCCCC2)CC1 (centres unmarked)	-31.8
Cc1ccc(S(=O)(=O)N(C)CC(=O)O/N=C(\N)c2ccc([N+](=O)[O-])cc2)cc1	-45.9
COc1ccc(N2CCN(S(=O)(=O)CCNC(=O)C3CCCCC3)CC2)cc1	5.98

Compound	hERG current change (%, negative = inhibition) at 10uM [%]
COc1ccc(-c2cc(C(=O)N3CCCC3)c3ccccc3n2)cc1OC	5.86
O=C(Nc1ccccc1N1CCCCC1)C1=COCCO1	-32.6
CCOC(=O)C1CCN(C2CC(=O)N(c3cccc(Cl)c3)C2=O)CC1 (centres unmarked)	-12
CCN(CC(=O)Nc1cc(C)on1)CC(=O)Nc1ccccc1C(F)(F)F	13.7
Cc1cc(Cl)ccc1NC(=O)CSc1nnc(Cc2cccs2)n1Cc1ccco1	-45.3
Cc1cccc(OCC(O)CN2CCN(c3ccccn3)CC2)c1C.Cl (centres unmarked)	-45.5
COc1cc(C)ccc1OCCOCCOc1ccc([N+](=O)[O-])cc1	-54.8
CCOc1ccc(NC(=O)CSc2nncn2C)cc1	18.7
CC(=O)NCCC(=O)Nc1nc(-c2cccs2)c(-c2cccs2)s1	-6.66
CS(=O)(=O)c1ccc2nc(NC(=O)C3CC(=O)N(c4ccccc4)C3)sc2c1 (centres unmarked)	-4.25
O=C(c1ccc(F)cc1)C1CCN(C(=S)Nc2ccc(F)cc2)CC1	-57.2
CCOC(=O)N1CCN(C(=O)COc2cc(=O)n(CC)c3ccccc23)CC1	-17
Cc1ccc2nc(-c3ccc(-c4ccccn4)s3)cn2c1	-1.76
COCCNC(=O)Cn1cc(C(=O)c2ccccc2F)c2ccccc21	12.5
Cc1cc(C(=O)NCCCN2CCN(C3CCCCC3)CC2)n(-c2ccccc2)n1	2.76
Nc1cc(Cl)cc(C(=O)O)c1Cl	15.9
CCOC(=O)C1CCCN(c2c(N3CCN(C4CCCCC4)CC3)c(=O)c2=O)C1 (centres unmarked)	-55.8
Cc1ccc(-c2nnc(Nc3ccccc3)c3ccccc23)cc1S(=O)(=O)NCC1CCCO1 (centres unmarked)	-40.5
Cc1ccc(NC(=O)C(c2ccccc2)N2CCN(CC(=O)N3CCOCC3)CC2)cc1 (centres unmarked)	-43
CCOC(=O)N1CCC(N2Cc3cccc(C(=O)Nc4ccc(CC)cc4)c3C2=O)CC1	-42.6
COc1cccc(C2C3(C#N)C(N)=NC(OC)(OC)C23C#N)c1 (centres unmarked)	9.01
C/C(=N/N1CCN(Cc2cccc3ccccc23)CC1)c1cccnc1	-50.1
C/C(CC(=O)Nc1cc(Cl)ccc1Cl)=N\NC(=O)c1ccco1	-6.6

Compound	hERG current change (%, negative = inhibition) at 10uM [%]
C[n+]1c(-c2ccccc2)cc(-c2ccc(Cl)cc2)cc1-c1ccccc1.[O-][Cl+3]([O-])([O-])[O-]	-84.1
Cc1ccc(CNC(=O)c2ccccc2N)cc1	5.16
Cc1cc(=O)oc(C)c1C(=O)NCCCN1CCN(c2ccc(F)cc2)CC1	-53.6
N=c1c(C(=O)NC2CCCCC2)cc2c(=O)n3ccccc3nc2n1Cc1ccc(F)cc1	-77
Cc1noc(C)c1S(=O)(=O)Nc1ccc(C(=O)N2CCC(C)CC2)cc1	-4.35
COc1cc(/C=C(\C#N)c2ccccn2)ccc1OCC(=O)Nc1cccc(C(F)(F)F)c1.Cl	0.582
Clc1ccc(-c2cn3nc4c(nc3n2)CCCC4)cc1	-15.3
CCCCCN=Cc1c(C)[nH]n(-c2nc3ccccc3s2)c1=O	-65.5
Cc1cccc2sc(N(CCCN(C)C)C(=O)c3ccc(Cl)s3)nc12.Cl	-69.7
CCOC(=O)N1CCC(N2Cc3cccc(C(=O)Nc4ccc(F)cc4)c3C2=O)CC1	-55.3
Cc1nn(C2CCS(=O)(=O)C2)c(Cl)c1/C=C/C(=O)OCC(=O)c1cc(C)n(-c2ccc(F)cc2)c1C (centres unmarked)	4.11
COc1ccc(NC(=O)CCC(=O)Nc2cc(OC)c(NC(=O)c3ccco3)cc2OC)c(OC)c1	20.4
Cc1cccc(-n2c(SCC(=O)O)nc3sc4c(c3c2=O)CCCC4)c1	16.6
CCN(CC(=O)NCc1ccncc1)S(=O)(=O)c1ccccc1	5.51
Clc1ccc(-c2cc(C3CCNCC3)[nH]n2)cc1	-3.21
Cc1ccc(Cn2cc(C(=O)NN)c(=O)c3ccc(F)cc32)cc1	-51.6
CC1CCN(C(=O)COC(=O)c2ccccc2NC(=O)c2ccco2)CC1	-60.9
CC(C)(O)C#Cc1ccc(CN2CCN(Cc3ccccc3)C(CCO)C2)s1 (centres unmarked)	4.64
O=C(CCN1C(=O)c2ccccc2S1(=O)=O)N1CCN(c2ccc(F)cc2)CC1	-61.9
CC1CCN(CC(=O)Nc2ccccc2C(=O)NC2CC2)CC1	-17.4
CCOC(=O)C1=C(c2cccc(Oc3ccccc3)c2)NC(=S)NC1C (centres unmarked)	-15.8
Cc1cccc(OCC(=O)Nc2cccc(-c3nnc(-c4ccccc4)o3)c2)c1C	-4.37
COc1cc(Cl)ccc1OCc1cc(C(=O)N2C[C@]3(C)C[C@H]2CC(C)(C)C3)no1	-8.91
